Rows were chosen to be rich in hits. Some 3.1% of all compounds tested hit in one or more screens of this group.
C2C12 statin: suppression of simvastatin myotoxicity; rescue of ATP level, % at 7.49 µM; hit rate 0.78% among 330,000; C2C12 myotubes + simvastatin, ATP luminescence, 48 h; scaled: DMSO 0, geranylgeraniol control 100;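 active means mean ATP rescue above about 67%, or every replicate alone reaching that limit, limit read from the data, passing the limit was not always enough; inconclusive means no clear call, values can overlap the other calls; inactive means mean under the limit and some replicate under it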;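 further: myotubes were challenged with 10 µM simvastatin during compound exposure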
Rtt109 Vps75: C. albicans Rtt109 histone acetyltransferase inhibition; Q5AAJ8; purified Rtt109/Vps75, ThioGlo CoA-SH fluorescence, 4 h; inhibition, % at 34.9 µM; hit rate 0.16% among 330,000; AID 540336;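 active means inhibition of at least 50% in every replicate; inconclusive means best replicate reaches 50% inhibition but some replicates fall short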
Target sequence (Q5AAJ8 whole entry, looked up): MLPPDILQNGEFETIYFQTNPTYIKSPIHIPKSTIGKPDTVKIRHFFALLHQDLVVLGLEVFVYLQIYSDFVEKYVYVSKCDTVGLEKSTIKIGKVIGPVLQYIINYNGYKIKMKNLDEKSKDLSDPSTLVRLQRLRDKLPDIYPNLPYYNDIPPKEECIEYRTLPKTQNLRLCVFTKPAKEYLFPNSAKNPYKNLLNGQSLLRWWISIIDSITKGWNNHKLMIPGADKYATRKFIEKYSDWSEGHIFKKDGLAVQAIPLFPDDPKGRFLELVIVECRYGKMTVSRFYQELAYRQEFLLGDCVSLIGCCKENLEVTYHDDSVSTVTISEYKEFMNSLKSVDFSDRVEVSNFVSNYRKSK
esBAF inh: blocks esBAF chromatin remodeling in mouse ES cells; Bmi1-luciferase knock-in reporter, 24 h; 100% = twice the neutral-well signal; reporter increase, % at 12.5 µM; hit rate 2% among 350,000; AID 602393; in the data active means activation above about 40%; inconclusive means no clear call, values can overlap the other calls;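 further: 0% = median of the plate's neutral control wells and 100% = double that signal; a rise in the Bmi1 reporter signal indicates esBAF inhibition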
MITF TRPM1 HTS: increases MITF-driven TRPM1 promoter luciferase signal; SK-MEL-5 TRPM1-promoter luciferase, 24 h; % of positive control, neutral wells = 0; activation, % at 12.5 µM; hit rate 0.75% among 300,000;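 active means mean activation of at least 80% with every replicate also reaching 80%; inconclusive means mean reaches 80% but some replicate falls short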;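 further: 0% = neutral control wells and 100% = parthenolide positive control wells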
Wnt bcat act: activators of Wnt/beta-catenin signaling; activation, % at 9.35 µM; hit rate 1.2% among 300,000; Wnt/beta-catenin reporter cell assay, activator, plate reader; in the data active means activation above about 30%, passing the limit was not always enough; inconclusive means no clear call, values can overlap the other calls;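 further: 0% = neutral control wells and 100% = positive control wells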
* marks the source's active call; other numbers are inactive results; ? = inconclusive; / = no result shown; ! = not confirmed by another sample.

SMILES	C2C12 statin	Rtt109 Vps75	esBAF inh	MITF TRPM1 HTS	Wnt bcat act
O=C(c1ccccc1)N1CCN(C(=O)c2ccccc2Br)CC1	7.1	1.6	5.6	/	-5.3
CCCC(=O)Nc1ccc2c(c1)C(=O)N(C)C[C@@H](OC)[C@H](C)CN(Cc1ccccc1OC)[C@H](C)CO2	-5.8	/	-1.6	/	/
COc1ccc(-c2ccc3c(c2)[C@@H]2[C@@H](CCN2C(=O)c2cnccn2)[C@H](CO)N3)cc1	-5.8	/	-1.8	/	/
Cc1ccccc1S(=O)(=O)NCC[C@H]1CC[C@H](NC(=O)Nc2cccc(Cl)c2)[C@H](CO)O1	-32.1	/	9.9	/	/
COc1ccc(-c2noc(-c3ccc(Br)o3)n2)cc1OC	-8.1	-3.9	54.0*	/	7.5
O=c1cc(CN2CCN(Cc3ccccc3)CC2)c2cc3c(cc2o1)CCC3	114.6*	1.8	-0.4	-16.2	-2.8
COCCOC(=O)c1c(C)n(C)c2ccc(OC(=O)c3c(OC)cccc3OC)cc12	-15.8	0.9	-4.7	5.7	-1.5
CCOc1ccc(/C=N/NC(=O)c2ccccc2O)cc1CN1CC2CC(C1)c1cccc(=O)n1C2 (configuration not stated)	-0.5	2.4	57.1*	1.0	1.0
C(=N\Nc1nc2ccccc2[nH]1)/c1ccc2c(c1)OCO2	/	-4.5	/	116.5*	-1.5
COc1cc(C=NNc2ccccc2)ccc1OC(=O)c1ccccc1	60.4	/	40.9*	/	16.6
O=C(Nc1nccs1)[C@H]1[C@H](CO)[C@H]2Cn3c(cccc3=O)[C@H]2N1C(=O)C1CC1	0.3	/	-7.6	/	/
CC(=O)c1cccc(OCc2cc(C(=O)N(C)C(C)c3ccccn3)no2)c1 (configuration not stated)	2.0	-6.0	3.2	-3.9	0.3
N/C(=N\OC(=O)c1ccc(Cl)cc1Cl)c1ccccc1	7.0	9.1	-67.1	-8.7	/
CN(C)c1cccc(-c2nnc(SCCCC#N)o2)c1	5.2	2.8	12.6	42.8	40.7*
CCc1ccc2oc(C(=O)Nc3nonc3CC)c(C)c2c1	-15.2	-5.7	?	89.9*	26.6
Cc1[nH]c(=O)c(C(=O)/C=C/c2ccccc2F)c2c1CCCC2	/	-4.6	43.0*	-84.1	-4.6
COc1ccccc1OCCNC1CCCC1	160.1*	-12.8	-0.4	-8.1	-2.7
COc1ccc(NC(=O)N(C)C[C@H]2Oc3ccc(NS(=O)(=O)c4c(C)noc4C)cc3C(=O)N([C@@H](C)CO)C[C@@H]2C)cc1	0.4	/	5.5	/	/
O=S1(=O)CCN2C(c3ccco3)=CSC2=N1	104.0*	-1.4	-7.8	-6.2	-0.9
CC(C)Sc1ncnc2c1oc1ccccc12	20.3	-4.6	32.8	47.6	/
CC(=C/C(=O)O)/C=C/c1ccco1	/	7.5	/	8.4	4.8
COc1ccc(NC(=O)Nc2ccc3c(c2)C(=O)N([C@@H](C)CO)C[C@@H](C)[C@@H](CN(C)C(=O)Nc2ccc4c(c2)OCO4)O3)cc1	6.8	/	2.4	/	/
CC(C)CC#Cc1ccc2c(c1)O[C@@H](CN(C)C(=O)C1CCCCC1)[C@@H](C)CN([C@H](C)CO)S2(=O)=O	18.7	/	1.7	/	/
Cc1noc(C)c1NC(=O)N[C@H]1CC[C@@H](CC(=O)Nc2ccc(-c3ccccc3)cc2)O[C@@H]1CO	0.2	/	-16.4	/	/
CC(=O)Nc1ccc(NC(=O)c2cccc(-c3cc4ccccc4oc3=O)c2)cc1	-3.6	-6.8	66.4*	13.1	3.5
SMILES	C2C12 statin	Rtt109 Vps75	esBAF inh	MITF TRPM1 HTS	Wnt bcat act
Cc1ccnc(NC(=O)c2ccc(Cl)c(S(=O)(=O)N3CCCCC3)c2)c1	-4.3	4.0	57.1*	32.3	20.5
COC(=O)c1ccc(N2C(=O)CC(N(C)Cc3ccccc3)C2=O)cc1 (configuration not stated)	86.9*	-0.2	2.1	0.4	/
CCCNC(=O)C[C@H]1CC[C@@H]2[C@H](COc3ccc(NC(=O)c4cccc(Cl)c4)cc3C(=O)N2C)O1	-20.6	/	3.4	/	/
Brc1ccc(OCCCOc2cccc3cccnc23)cc1	3.0	6.7	71.5*	/	3.8
COC(=O)C(C(=O)OC)c1ccc(NC(=O)c2cccc(Cl)c2)cc1	/	7.3	/	31.1	17.6
O=[N+]([O-])c1ccc2cn(-c3ccccc3)nc2c1	-1.8	0.9	61.0*	54.0	25.9
O=C(Nc1nnc(C2CC2)s1)c1ccc(Cl)nc1	6.2	2.9	53.0*	46.0	33.8*
COc1ccc(C(=O)CN2Cc3ccccc3C2=N)cc1	/	-5.9	/	/	42.2*
CC(=O)c1cccc(NC(=O)c2cc(C(C)C)on2)c1	14.8	-23.6	29.9	/	-7.0
O=C(CN1CCOCC1)Nc1ccc(C2CCCCC2)cc1	-45.7	-7.3	34.5	42.5	31.0*
COc1ccc(C(=O)/C=C/c2ccccc2F)c(OC(=O)c2ccc([N+](=O)[O-])cc2)c1	10.9	-6.6	24.1	9.5	35.2*
O=C(O)c1ccccc1SC1CC(=O)N(c2cccc3ccccc23)C1=O (configuration not stated)	-10.2	31.5	-1.6	4.9	-2.1
Cc1ccccc1-c1ccc2c(c1)O[C@H](CN(C)C(=O)Nc1ccc(F)cc1)[C@H](C)CN([C@@H](C)CO)S2(=O)=O	-55.9	/	-2.4	/	/
COc1ccccc1CC(=O)Nc1ccc2c(c1)OC1(CCCC1)O2	9.7	6.1	51.8*	53.4	-3.7
O=C(Nc1ccc2oc(-c3ccncc3)nc2c1)c1ccc2c(c1)OCCO2	/	57.2*	/	26.6	10.9
COc1ccc(CNC(=O)C[C@H]2C[C@H]3c4cc(NS(=O)(=O)c5ccc(F)cc5)ccc4O[C@H]3[C@H](CO)O2)cc1	-9.8	/	8.1	/	/
O=C(CN1C(=O)CCC1=O)Nc1nc(-c2ccc3ccccc3c2)cs1	/	2.9	/	66.7	43.9*
COc1ccccc1NC(=O)CSC(N)=O	/	135.0*	/	-9.4	/
COc1ccc(C2CC(C(F)(F)F)n3nc(C(=O)NCCN4CCOCC4)cc3N2)cc1 (configuration not stated)	89.8*	-3.3	-2.7	?	-5.0
C[C@H](CO)N1C[C@H](C)[C@@H](CN(C)C(=O)c2ccc3c(c2)OCO3)Oc2cc(-c3cncnc3)ccc2S1(=O)=O	-9.6	/	5.4	/	/
COc1ccccc1CN(C)C(=O)C1COc2ccccc2O1 (configuration not stated)	4.1	-13.8	1.2	/	39.0*
CC#CC(=O)N1CCCC(Cc2cccc(OC)c2)(C(=O)OCC)C1 (configuration not stated)	1.2	-2.5	58.8*	50.9	27.1
CC(C)NC(=O)Nc1ccc2c(c1)C(=O)N([C@H](C)CO)C[C@H](C)[C@H](CN(C)S(=O)(=O)c1cn(C)cn1)OCCCC[C@H](C)O2	/	/	-1.5	/	/
Cc1sc(=NC(=O)c2ccco2)n(C)c1-c1ccc(F)cc1	/	-5.3	/	100.6*	/
O=C(C[C@@H]1CC[C@@H](NC(=O)c2cccc(F)c2)[C@@H](CO)O1)NCc1ccccc1	0.5	/	-2.5	/	/
SMILES	C2C12 statin	Rtt109 Vps75	esBAF inh	MITF TRPM1 HTS	Wnt bcat act
O=C(Nc1ccc2c(c1)OCCO2)c1cnn(-c2ccccc2)n1	-7.7	7.8	31.0	90.2*	24.9
CC(C)(C)c1nnc(NC(=O)Nc2ccc(Cl)cc2)s1	/	16.6	/	38.2	2.2
COc1cc(SC)ccc1C(=O)Nc1ncc(Cl)cc1Cl	/	6.3	/	15.7	69.9*
COc1cccc(CNc2ccc(S(N)(=O)=O)cc2)c1OCc1ccccc1F	/	8.3	/	1.3	-3.6
Oc1ccc(O)c(Cc2nc3ccccc3s2)c1	-12.2	3.5	7.4	20.1	-0.3
O=C(/C=C/Nc1ccccc1C(F)(F)F)c1ccco1	5.8	-0.5	92.9*	12.1	16.2
CC(=O)N(C)C[C@H]1Oc2ncc(C#Cc3cccc(F)c3)cc2C(=O)N([C@@H](C)CO)C[C@H]1C	9.4	/	-6.3	/	/
CC1Cc2nc(SCC(N)=O)n(C)c(=O)c2S1 (configuration not stated)	135.2*	-17.5	-3.4	1.3	-3.1
COc1ccc(-c2cc(=O)c3cc(C)ccc3[nH]2)cc1	8.6	4.6	3.9	107.2*	45.0*
C[C@H]1CN([C@@H](C)CO)C(=O)c2cccc(NC(=O)Nc3ccc(C(F)(F)F)cc3)c2O[C@@H]1CN(C)S(=O)(=O)c1ccc(Cl)cc1	112.6*!	4.2	-1.8	-7.0	-10.1
